Assay [1] is described as follows: compounds binding Alexa647 anti-His antibody – biochemical, small-molecule microarray, 635 nm fluorescence, artefact control for SMM control protein annotation, primary screen (AID 1128).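 Also: score merges feature fluorescence with signal-to-noise for each printed compound spot.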 Conditions: higher = more signal.
For assay [2], the system named is Human papillomavirus type 1a E7 protein (residues 1-88). In words: HPV1a E7 small-molecule binders, primary screen, biochemical, small-molecule microarray, residues 1-88, 635 nm (AID 1129). Conditions: small-molecule microarray binding, fluorescence 635 nm; higher = more signal.
For assay [3], the target named is Focal adhesion kinase 1 (Homo sapiens) (UniProt Q05397). Kind of assay: PTK2 protein binding on printed compound slides – biochemical, small-molecule microarray, 635/667 nm fluorescence, BSA, DTT, primary screen (AID 1130).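 Also: composite of spot emission at 667 nm and signal to noise over triplicate slides.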 As to conditions: 635 nm fluorescence, higher = more signal.
The test system of assay [4] is Fibrinogen (Alexa647-labelled). In words: Alexa647-fibrinogen binding to printed small molecules – biochemical, small-molecule microarray, 635/667 nm fluorescence, artefact control for SMM control-protein annotation, profiling panel (AID 1131).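 Also: z-score merges 667 nm fluorescence with per-spot signal-to-noise over triplicate slides.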 Conditions: fibrinogen-A647 binding fluorescence, higher = more signal.
Assay [5] has as its target Follistatin (Homo sapiens) (UniProt P19883). Kind of assay: FST protein binding to printed compounds – biochemical, small-molecule microarray, 635/667 nm fluorescence, primary screen (AID 1132). As to conditions: 635 nm fluorescence, higher = more signal.
Assay [6] has as its target Fibroblast growth factor 2 (Homo sapiens) (UniProt P09038). Kind of assay: basic fibroblast growth factor binding to printed compounds – biochemical, small-molecule microarray, 635/667 nm fluorescence, primary screen (AID 1133). As to conditions: FGF2, fluorescence 635/667, higher = more signal.
A short description of assay [7]: JC-1 mitochondrial potential readout, lung cancer cells – cell-based, A549, JC-1 fluorescence, basal, 24 h, 100 nL, profiling panel (AID 1138).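 Also: A549 lung adenocarcinoma cells under basal conditions with no added stimulus; test concentration not given here.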 As to conditions: higher = more signal.
The next assay concerns Lefty1. In words: Lefty1 protein binding to printed compounds – biochemical, small-molecule microarray, 635/667 nm fluorescence, primary screen (AID 1139). As to conditions: fluorescence 635/667, higher = more signal.
Assay [8] has as its system wheat germ agglutinin (Triticum aestivum), Alexa647-labelled. In words: Alexa647-WGA lectin binding to printed small molecules – biochemical, small-molecule microarray, 635/667 nm fluorescence, artefact control for SMM control-protein annotation, profiling panel (AID 1140).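 Also: score merges 667 nm feature emission with signal to noise over triplicate slides.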 As to conditions: WGA-A647 binding, 635 nm fluorescence, higher = more signal.
Assay [9] concerns the target Luciferin 4-monooxygenase (Photinus pyralis) (UniProt P08659). Kind of assay: inhibition of purified Photinus pyralis luciferase – biochemical, luminescence, purified enzyme, 2006 set, primary screen (AID 1141).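 Also: cell-free assay with purified firefly luciferase at 100 ng per well in PBS; test concentration not given here.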 Conditions: purified firefly luciferase, SteadyGlo luminescence, 30 min; higher = more signal, called active from +8 up or from −8 down.
Assay [10] has as its system Wnt5a (protein binding on small-molecule microarray). In words: small molecules binding Wnt5a protein – biophysical, small-molecule microarray, 635/667 nm fluorescence, primary screen (AID 1142).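 Also: fluorescence read at 667 nm with signal to noise per printed feature.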 Conditions: 635 nm fluorescence, higher = more signal.
Assay [11] can be described thus: ATP-based viability of Huh7 replicon cells – cell-based, CellTiter-Glo luminescence, basal, 48 h, cytotoxicity control for HCV replication inhibitor project, primary screen (AID 1143).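 Also: Huh7 hepatoma cells carrying a hepatitis C replication reporter with no stimulus; test concentration not given here.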 As to conditions: higher = more signal, called active from +8 up or from −8 down. For orientation: Replicon systems follow genome replication, usually without infectious particles.
Assay [12] in a line: Pseudomonas biofilm growth suppression – PAO1 strain, BacTiter-Glo luminescence, LB-PBS, primary screen (AID 1144). Conditions: P. aeruginosa PAO1 biofilm, 12 h, higher = more signal.
Assay [13] is described as follows: basal CRE-LacZ reporter activity in PC12 – cell-based, unstimulated, primary screen (AID 1145). Conditions: no forskolin, luminescence, 4.5 h, higher = more signal, called active from +8 up or from −8 down.
Assay [14] in a line: forskolin-driven CRE-LacZ activity in PC12 – cell-based, CRE-LacZ reporter, forskolin-stimulated, primary screen (AID 1146).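 Also: PC12 cells with 6xCRE LacZ reporter stimulated by forskolin 10 µM; beta-galactosidase reporter signal reflecting CREB driven transcription.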 Conditions: luminescence, 4.5 h, higher = more signal, called active from +8 up or from −8 down.
For assay [15], the target named is Streptavidin (Streptomyces avidinii) (UniProt P22629). In words: compounds binding control protein streptavidin – biophysical, small-molecule microarray, 635/667 nm fluorescence, artefact control for SMM compound annotation, primary screen (AID 1147).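 Also: signal reflects streptavidin binding to arrayed compounds as a control protein.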 As to conditions: higher = more signal.
Assay [16] is described as follows: probe aInhba binding on compound microarray – biochemical, small-molecule microarray, 635/667 nm fluorescence, primary screen (AID 1148).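 Also: score merges 667nm spot fluorescence with signal-to-noise for antibody binding to printed compounds.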 As to conditions: higher = more signal.
Assay [17] has as its target Torsin-1A (Homo sapiens) (UniProt O14656). Kind of assay: TOR1A wild-type binding on microarray – cell lysate, small-molecule microarray, lysate, 635/667 nm, primary screen (AID 1149). As to conditions: COS7 hTOR1A-WT lysate, 635 nm fluorescence, higher = more signal.
For assay [18] the target is unchanged. In words: torsin A mutant lysate binding on microarrays – cell lysate, small-molecule microarray, COS7 lysate, 635/667 nm fluorescence, primary screen (AID 1150).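 Also: score pools 667 nm emission and signal to noise measuring lysate protein binding.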 Conditions: COS7 hTOR1A mutant lysate, 635 nm fluorescence, higher = more signal.
Assay [19] relates to Sonic hedgehog protein (Shh). Kind of assay: Sonic hedgehog microarray binding compounds – biochemical, small-molecule microarray, 635/667 nm fluorescence, primary screen (AID 1151).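 Also: Shh protein binding to compounds spotted on small-molecule microarray slides; score combines spot fluorescence intensity with signal-to-noise across triplicate slides.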 Conditions: 635 nm fluorescence, higher = more signal.

Structures are written as SMILES. Activity calls are given as the source filed them. Unless noted, no rule for the calls is given here.

Chain of Luciferin 4-monooxygenase (Photinus pyralis) (P08659 whole entry, looked up): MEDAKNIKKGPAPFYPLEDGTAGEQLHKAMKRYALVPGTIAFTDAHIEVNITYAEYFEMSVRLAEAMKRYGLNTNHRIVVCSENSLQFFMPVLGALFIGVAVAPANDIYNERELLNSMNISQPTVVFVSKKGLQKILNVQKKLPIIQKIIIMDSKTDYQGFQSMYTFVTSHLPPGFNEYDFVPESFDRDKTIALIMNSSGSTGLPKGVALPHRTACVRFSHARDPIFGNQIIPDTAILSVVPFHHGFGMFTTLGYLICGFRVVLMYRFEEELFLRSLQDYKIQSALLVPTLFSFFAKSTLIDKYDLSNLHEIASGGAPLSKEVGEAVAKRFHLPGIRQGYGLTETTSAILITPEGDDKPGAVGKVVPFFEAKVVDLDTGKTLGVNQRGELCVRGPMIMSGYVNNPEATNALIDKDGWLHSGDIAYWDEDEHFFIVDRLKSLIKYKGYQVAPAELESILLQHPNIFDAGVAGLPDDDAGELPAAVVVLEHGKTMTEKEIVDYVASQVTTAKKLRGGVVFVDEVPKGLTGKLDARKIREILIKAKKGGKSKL
Chain of Focal adhesion kinase 1 (Homo sapiens) (Q05397 whole entry, looked up): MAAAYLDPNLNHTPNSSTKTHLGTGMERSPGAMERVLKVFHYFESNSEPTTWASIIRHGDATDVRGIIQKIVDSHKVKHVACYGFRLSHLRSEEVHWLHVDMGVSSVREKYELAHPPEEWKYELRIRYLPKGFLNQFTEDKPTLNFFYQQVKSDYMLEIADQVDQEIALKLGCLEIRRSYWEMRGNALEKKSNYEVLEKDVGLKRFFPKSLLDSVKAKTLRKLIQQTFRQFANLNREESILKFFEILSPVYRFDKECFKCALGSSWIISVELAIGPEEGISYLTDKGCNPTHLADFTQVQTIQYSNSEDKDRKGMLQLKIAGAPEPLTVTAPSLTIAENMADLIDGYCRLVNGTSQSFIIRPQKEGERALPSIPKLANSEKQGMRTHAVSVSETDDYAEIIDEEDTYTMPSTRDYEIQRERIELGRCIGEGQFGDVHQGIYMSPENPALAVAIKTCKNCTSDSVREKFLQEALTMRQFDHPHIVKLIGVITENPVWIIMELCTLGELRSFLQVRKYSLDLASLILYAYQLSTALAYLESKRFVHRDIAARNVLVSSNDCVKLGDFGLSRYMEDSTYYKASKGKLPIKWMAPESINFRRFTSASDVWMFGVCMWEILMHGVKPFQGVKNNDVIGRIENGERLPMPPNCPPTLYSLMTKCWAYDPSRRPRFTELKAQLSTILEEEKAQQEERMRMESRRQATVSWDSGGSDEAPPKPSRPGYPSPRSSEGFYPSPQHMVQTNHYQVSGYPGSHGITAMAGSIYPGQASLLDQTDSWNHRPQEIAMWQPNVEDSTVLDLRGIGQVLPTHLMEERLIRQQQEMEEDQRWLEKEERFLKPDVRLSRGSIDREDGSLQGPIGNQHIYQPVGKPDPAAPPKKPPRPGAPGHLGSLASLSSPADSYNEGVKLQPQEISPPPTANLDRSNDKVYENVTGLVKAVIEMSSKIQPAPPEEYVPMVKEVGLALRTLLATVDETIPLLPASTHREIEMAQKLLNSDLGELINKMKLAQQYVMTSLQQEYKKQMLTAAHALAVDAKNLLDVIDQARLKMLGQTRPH
Chain of Follistatin (Homo sapiens) (P19883 whole entry, looked up): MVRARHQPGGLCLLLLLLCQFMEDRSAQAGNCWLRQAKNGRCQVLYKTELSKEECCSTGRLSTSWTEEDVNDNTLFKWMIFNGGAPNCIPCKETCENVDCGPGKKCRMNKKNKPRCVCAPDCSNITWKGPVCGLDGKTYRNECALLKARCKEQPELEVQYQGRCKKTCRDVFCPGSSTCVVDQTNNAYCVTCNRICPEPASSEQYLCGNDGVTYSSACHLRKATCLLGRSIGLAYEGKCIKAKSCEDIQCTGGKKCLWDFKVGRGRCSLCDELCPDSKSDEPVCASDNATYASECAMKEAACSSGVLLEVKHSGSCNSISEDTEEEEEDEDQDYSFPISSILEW
Chain of Torsin-1A (Homo sapiens) (O14656 whole entry, looked up): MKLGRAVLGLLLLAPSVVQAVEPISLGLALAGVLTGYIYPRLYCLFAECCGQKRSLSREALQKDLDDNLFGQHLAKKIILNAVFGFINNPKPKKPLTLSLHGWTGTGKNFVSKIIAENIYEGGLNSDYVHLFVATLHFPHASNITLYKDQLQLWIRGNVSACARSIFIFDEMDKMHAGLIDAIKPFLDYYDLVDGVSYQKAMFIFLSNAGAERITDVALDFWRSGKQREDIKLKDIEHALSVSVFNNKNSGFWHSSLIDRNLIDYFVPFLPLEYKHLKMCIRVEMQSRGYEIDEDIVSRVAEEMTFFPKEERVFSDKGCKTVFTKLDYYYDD
Chain of Fibroblast growth factor 2 (Homo sapiens) (P09038 whole entry, looked up): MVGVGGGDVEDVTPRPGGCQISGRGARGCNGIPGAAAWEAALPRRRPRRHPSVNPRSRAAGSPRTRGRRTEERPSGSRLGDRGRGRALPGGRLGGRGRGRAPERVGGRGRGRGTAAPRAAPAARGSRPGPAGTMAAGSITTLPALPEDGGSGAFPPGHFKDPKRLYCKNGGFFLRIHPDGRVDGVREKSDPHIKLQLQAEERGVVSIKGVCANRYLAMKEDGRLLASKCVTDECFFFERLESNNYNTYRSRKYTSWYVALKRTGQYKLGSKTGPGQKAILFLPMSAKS
Chain of Streptavidin (Streptomyces avidinii) (P22629 whole entry, looked up): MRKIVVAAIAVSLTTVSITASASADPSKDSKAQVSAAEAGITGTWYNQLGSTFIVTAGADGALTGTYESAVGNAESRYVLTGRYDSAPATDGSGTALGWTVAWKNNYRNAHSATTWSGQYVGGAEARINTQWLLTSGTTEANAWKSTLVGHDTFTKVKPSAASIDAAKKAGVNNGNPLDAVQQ

Regarding `CO[C@@H]1COC(=O)CCC[C@@H](C)[C@H](OC)COC(=O)[C@H](Cc2ccccc2)NC(=O)CC=C[C@H]1C`, the composite z-score in assay [1] was 0.393; in assay [2] it was -2.53; in assay [3], -0.268; in [4], -0.876; in assay [5], 1.29; in [6] it was 0.273. The composite z-score is 0.978 in the assay on Lefty1; -0.271 in [8]; -0.706 in assay [10]; -0.431 in assay [15]; -0.159 in assay [16]; 1.34 with Torsin-1A (Homo sapiens) [17]. Further, the figures for the composite z-score (with Torsin-1A (Homo sapiens) [18]; in assay [19]) were -0.0271 and 1.99, respectively. Further, the z-score was -0.972 in assay [7]; -0.418 (inactive) in assay [9]; -1.08 (inactive) in assay [11]; -0.894 (inactive) in [12]; 0.0897 (inactive) in [13]; 1.18 (inactive) in assay [14].
In the case of `O=C1[C@H]2[C@H]3[C@H](O)[C@H](O)CC(=NO[C@@H]4O[C@H](CO)[C@@H](O)[C@H](O)[C@H]4O)[C@H]3CC[C@H]2C(=O)N1Cc1ccc2c(c1)OCO2`, the composite z-score was 1.01 in [1]; -0.186 in assay [2]; 0.0254 in [3]; 0.762 in assay [4]; -0.164 in assay [5]; -0.654 in assay [6]. For the same compound, the composite z-score was 0.515 in the assay on Lefty1; -0.205 in assay [8]; -0.228 in assay [10]; 0.595 in assay [15]; -0.0719 in assay [16]; 0.838 with Torsin-1A (Homo sapiens) [17]. Further, the figures for the composite z-score (with Torsin-1A (Homo sapiens) [18]; in [19]) were 0.181 and -0.928, respectively. The z-score is 0.531 in assay [7]; 0.654 (inactive) in [9]; -0.402 (inactive) in assay [11]; 1.58 (inactive) in assay [12]; 0.525 (inactive) in assay [13]; -0.576 (inactive) in assay [14].
As to `O=C1CCCC=C1C(O)CCOCc1ccccc1` (stereo not given), the composite z-score in assay [1] was -0.467; in assay [2], -0.406; in assay [3] it was -0.0626; in [4] it was -1; in assay [5] it was 0.112; in assay [6], 0.102. In addition, the composite z-score in the assay on Lefty1 was 0.484; in [8], -0.123; in assay [10], -0.0912; in assay [15], 0.787; in [16], -0.2; with Torsin-1A (Homo sapiens) [17] it was 0.728. For the same compound, the composite z-score with Torsin-1A (Homo sapiens) [18] stood at 0.0645; in [19], 0.307. Further, the z-score in assay [7] was -0.758; in assay [9], -0.0361 (inactive); in [11], 0.056 (inactive); in assay [12], 0.964 (inactive); in assay [13] it was 0.11 (inactive); in assay [14], 0.0483 (inactive).
Turning to `NCCCCCNC(=O)[C@@H]1C[C@@H]2C(=O)N3CCC[C@H]3C(=O)N2[C@@H]1c1cccc(OCCO)c1`, the composite z-score came out at 1.83 in assay [1]; 0.689 in [2]; 1.13 in assay [3]; 0.974 in [4]; 1.34 in assay [5]; 0.878 in assay [6]. Also, the composite z-score was 0.437 in the assay with Lefty1; 0.881 in assay [8]; 0.369 in assay [10]; 0.899 in [15]; 1.15 in assay [16]; -0.0659 in the assay with Torsin-1A (Homo sapiens) [17]. For the same compound, the values for the composite z-score (with Torsin-1A (Homo sapiens) [18]; in assay [19]) were 1.36 and 0.696, respectively. Also, the z-score was -0.269 in assay [7]; -0.115 (inactive) in [9]; 0.902 (inactive) in [11]; -0.0862 (inactive) in assay [12]; -0.264 (inactive) in assay [13]; 0.325 (inactive) in assay [14].
Take `CCN1C(=O)[C@H]2[C@H]3[C@H](O)C=CC(=O)[C@@H]3CC[C@H]2C1=O`: the composite z-score in assay [1] worked out at 0.635; in [2], 0.936; in assay [3], 0.0565; in [4], 0.677; in assay [5], 0.307; in assay [6], 0.731. The composite z-score in the assay with Lefty1 was 0.514; in assay [8], 0.295; in assay [10], 0.213; in assay [15], 0.232; in assay [16], -0.0759; with Torsin-1A (Homo sapiens) [17] it was 0.0994. Further, the composite z-score in the assay with Torsin-1A (Homo sapiens) [18] was determined as 0.546; in assay [19], 0.62. Also, the z-score in [7] was -0.774; in assay [9], -0.605 (inactive); in [11] it was 0.148 (inactive); in assay [12] it was 0.465 (inactive); in [13] it was 0.342 (inactive); in assay [14], 0.069 (inactive).

These data come from PubChem BioAssay.
